# Assay results: PMC7862700, “An all-to-all approach to the identification of sequence-specific readers for epigenetic DNA modifications on cytosine”
# Legend:
# Assay in all cases: DAPPL (digital affinity profiling via proximity ligation, sequencing); 10 mM Tris-HCl pH 7.5, 50 mM NaCl, 1 mM DTT, 4% glycerol, room temperature, 30 min; GST-TFs on glutathione beads, 16-mer random dsDNA library, 0.1% formaldehyde crosslink after washing; high values mean tight binding
# FEV = target: T1, FEV (Homo sapiens, UniProt Q99581 1-238); settings: protein: recombinant; tags: N-terminal GST; dsDNA, one strand shown
# T1 sequence: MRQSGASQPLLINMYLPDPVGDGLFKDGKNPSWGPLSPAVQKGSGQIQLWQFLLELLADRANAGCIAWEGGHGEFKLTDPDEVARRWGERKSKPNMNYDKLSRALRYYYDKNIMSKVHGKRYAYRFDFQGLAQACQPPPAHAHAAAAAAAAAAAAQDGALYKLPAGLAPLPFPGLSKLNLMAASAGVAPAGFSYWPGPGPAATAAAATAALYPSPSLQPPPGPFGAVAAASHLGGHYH
# In short: (§1)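 Binding signal is each hexamer's read frequency for a factor divided by its frequency in the tag-only sample. The factors were GST-fused human transcription factors from yeast, captured on glutathione beads, DNA-barcoded and pooled with that sample. Pools were incubated with 200 nmole of a random double-stranded 16-mer DNA library in Tris/NaCl/DTT/glycerol buffer at room temperature for 30 min, then washed, crosslinked with 0.1% formaldehyde, proximity-ligated with BsaI/T4 ligase (1 h, 37 °C), PCR-amplified and sequenced on an Illumina NextSeq500.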
# ETV5 = ETV5 (Homo sapiens, UniProt P41161 1-510); settings: protein: recombinant; tags: N-terminal GST; dsDNA, one strand shown
# In short: as §1
# HSF1 = HSF1 (Homo sapiens, UniProt Q00613 1-529); settings: protein: recombinant; tags: N-terminal GST; chain copies: 3; dsDNA, one strand shown
# In short: as §1
# SPIC = target: T2, SPIC (Homo sapiens, UniProt Q8N5J4 1-248); settings: protein: recombinant; tags: N-terminal GST; dsDNA, one strand shown
# T2 sequence: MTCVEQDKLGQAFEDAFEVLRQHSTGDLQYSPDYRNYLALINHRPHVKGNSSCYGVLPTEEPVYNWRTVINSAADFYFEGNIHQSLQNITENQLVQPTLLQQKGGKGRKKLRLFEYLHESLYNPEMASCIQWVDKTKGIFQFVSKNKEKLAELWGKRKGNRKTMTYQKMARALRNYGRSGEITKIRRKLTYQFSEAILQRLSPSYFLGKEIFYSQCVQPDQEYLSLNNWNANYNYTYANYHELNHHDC
# In short: as §1
# ELF4 = ELF4 (Homo sapiens, UniProt Q99607 1-663); settings: protein: recombinant; tags: N-terminal GST; dsDNA, one strand shown
# In short: as §1
# ELK4 = target: T3, ELK4 (Homo sapiens, UniProt P28324-2 1-405); settings: protein: recombinant; tags: N-terminal GST; dsDNA, one strand shown
# T3 sequence: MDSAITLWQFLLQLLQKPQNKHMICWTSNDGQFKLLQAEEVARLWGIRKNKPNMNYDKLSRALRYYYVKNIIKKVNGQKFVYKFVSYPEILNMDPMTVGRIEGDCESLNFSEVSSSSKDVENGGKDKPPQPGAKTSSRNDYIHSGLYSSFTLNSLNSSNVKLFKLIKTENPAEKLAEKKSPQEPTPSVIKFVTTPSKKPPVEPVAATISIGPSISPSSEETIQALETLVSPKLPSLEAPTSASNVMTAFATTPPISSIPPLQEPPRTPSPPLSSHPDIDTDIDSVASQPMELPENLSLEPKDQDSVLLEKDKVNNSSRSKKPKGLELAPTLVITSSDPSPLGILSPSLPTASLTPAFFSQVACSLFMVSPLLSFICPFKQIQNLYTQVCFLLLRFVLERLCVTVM
# In short: as §1
# ETV2 = target: T4, ETV2 (Homo sapiens, UniProt O00321 1-342); settings: protein: recombinant; tags: N-terminal GST; dsDNA, one strand shown
# T4 sequence: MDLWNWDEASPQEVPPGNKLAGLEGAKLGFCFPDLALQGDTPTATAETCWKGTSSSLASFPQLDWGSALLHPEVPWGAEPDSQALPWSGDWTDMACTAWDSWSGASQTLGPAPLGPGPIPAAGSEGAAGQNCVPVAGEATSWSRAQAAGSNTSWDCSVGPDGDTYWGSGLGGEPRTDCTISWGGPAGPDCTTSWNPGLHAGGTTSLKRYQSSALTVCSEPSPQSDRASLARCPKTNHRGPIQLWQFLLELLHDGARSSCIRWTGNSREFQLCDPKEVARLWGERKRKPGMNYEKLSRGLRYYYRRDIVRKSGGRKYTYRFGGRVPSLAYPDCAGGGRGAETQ
# In short: as §1
# ELF3 = target: T5, ELF3 (Homo sapiens, UniProt P78545 1-371); settings: protein: recombinant; tags: N-terminal GST; dsDNA, one strand shown
# T5 sequence: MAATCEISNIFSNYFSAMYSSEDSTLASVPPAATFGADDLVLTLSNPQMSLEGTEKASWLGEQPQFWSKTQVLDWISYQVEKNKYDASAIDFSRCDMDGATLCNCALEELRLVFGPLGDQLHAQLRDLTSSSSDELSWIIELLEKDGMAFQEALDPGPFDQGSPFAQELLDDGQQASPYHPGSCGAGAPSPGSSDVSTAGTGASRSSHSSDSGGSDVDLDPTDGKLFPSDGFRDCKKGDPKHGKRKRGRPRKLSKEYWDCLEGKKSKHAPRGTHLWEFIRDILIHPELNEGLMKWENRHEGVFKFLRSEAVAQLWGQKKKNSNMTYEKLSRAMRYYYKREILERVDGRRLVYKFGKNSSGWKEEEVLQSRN
# In short: as §1
# CRX = CRX (Homo sapiens, UniProt O43186 1-299); settings: protein: recombinant; tags: N-terminal GST; dsDNA, one strand shown
# In short: as §1
# ETV1 = ETV1 (Homo sapiens, UniProt P50549 1-477); settings: protein: recombinant; tags: N-terminal GST; dsDNA, one strand shown
# In short: as §1
# ERF = target: T6, ERF (Homo sapiens, UniProt P50548 1-548); settings: protein: recombinant; tags: N-terminal GST; dsDNA, one strand shown
# T6 sequence: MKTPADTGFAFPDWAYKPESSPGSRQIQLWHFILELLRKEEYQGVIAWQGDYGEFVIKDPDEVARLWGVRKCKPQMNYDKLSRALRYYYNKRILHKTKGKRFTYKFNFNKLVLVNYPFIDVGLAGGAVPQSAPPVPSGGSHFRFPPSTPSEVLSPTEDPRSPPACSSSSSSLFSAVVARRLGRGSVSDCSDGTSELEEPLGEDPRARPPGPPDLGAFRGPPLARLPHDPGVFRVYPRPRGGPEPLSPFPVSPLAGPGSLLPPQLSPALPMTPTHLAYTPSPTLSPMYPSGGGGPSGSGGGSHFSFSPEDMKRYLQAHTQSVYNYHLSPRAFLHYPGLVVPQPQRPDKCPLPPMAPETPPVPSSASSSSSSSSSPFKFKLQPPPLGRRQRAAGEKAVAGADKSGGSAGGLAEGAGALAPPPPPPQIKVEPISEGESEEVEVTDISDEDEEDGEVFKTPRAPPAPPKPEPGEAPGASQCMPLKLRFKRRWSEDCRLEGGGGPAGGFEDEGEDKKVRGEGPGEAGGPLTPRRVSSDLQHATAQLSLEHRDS
# In short: as §1
# ETV3L = target: T7, ETV3L (Homo sapiens, UniProt Q6ZN32 1-361); settings: protein: recombinant; tags: N-terminal GST; dsDNA, one strand shown
# T7 sequence: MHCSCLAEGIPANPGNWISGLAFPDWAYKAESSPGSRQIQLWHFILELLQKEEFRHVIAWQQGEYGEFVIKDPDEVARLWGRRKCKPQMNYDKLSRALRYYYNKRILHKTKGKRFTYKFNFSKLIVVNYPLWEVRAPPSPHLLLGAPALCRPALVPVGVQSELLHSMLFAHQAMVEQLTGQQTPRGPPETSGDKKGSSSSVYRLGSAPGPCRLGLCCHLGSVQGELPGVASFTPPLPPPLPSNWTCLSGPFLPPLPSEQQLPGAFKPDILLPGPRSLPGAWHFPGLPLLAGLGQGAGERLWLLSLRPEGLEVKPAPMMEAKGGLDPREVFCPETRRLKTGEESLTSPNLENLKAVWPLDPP
# In short: as §1
# ETS2 = target: T8, ETS2 (Homo sapiens, UniProt P15036 1-469); settings: protein: recombinant; tags: N-terminal GST; dsDNA, one strand shown
# T8 sequence: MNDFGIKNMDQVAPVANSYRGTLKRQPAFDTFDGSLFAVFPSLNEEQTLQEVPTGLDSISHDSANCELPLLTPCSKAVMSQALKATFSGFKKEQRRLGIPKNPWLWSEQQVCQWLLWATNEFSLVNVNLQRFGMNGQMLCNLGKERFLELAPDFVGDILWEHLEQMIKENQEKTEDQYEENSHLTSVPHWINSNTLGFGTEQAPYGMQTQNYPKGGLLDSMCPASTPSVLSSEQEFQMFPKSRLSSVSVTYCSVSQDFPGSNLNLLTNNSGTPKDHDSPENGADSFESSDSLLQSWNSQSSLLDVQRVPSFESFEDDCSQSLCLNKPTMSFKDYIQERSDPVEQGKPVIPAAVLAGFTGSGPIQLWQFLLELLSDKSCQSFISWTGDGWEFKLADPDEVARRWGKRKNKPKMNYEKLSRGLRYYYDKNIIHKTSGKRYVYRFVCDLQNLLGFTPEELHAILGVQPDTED
# In short: as §1
# SPDEF = target: T9, SPDEF (Homo sapiens, UniProt O95238 1-335); settings: protein: recombinant; tags: N-terminal GST; dsDNA, one strand shown
# T9 sequence: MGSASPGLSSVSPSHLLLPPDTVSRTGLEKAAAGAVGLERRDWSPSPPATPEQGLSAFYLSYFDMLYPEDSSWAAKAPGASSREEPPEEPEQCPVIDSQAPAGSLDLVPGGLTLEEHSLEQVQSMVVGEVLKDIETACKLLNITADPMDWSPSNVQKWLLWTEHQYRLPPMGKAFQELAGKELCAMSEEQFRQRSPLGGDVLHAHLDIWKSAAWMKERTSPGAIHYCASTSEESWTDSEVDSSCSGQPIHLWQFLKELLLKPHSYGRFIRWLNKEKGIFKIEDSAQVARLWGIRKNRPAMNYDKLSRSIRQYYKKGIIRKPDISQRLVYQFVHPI
# In short: as §1
# ETV7 = target: T10, ETV7 (Homo sapiens, UniProt Q9Y603 1-341); settings: protein: recombinant; tags: N-terminal GST; dsDNA, one strand shown
# T10 sequence: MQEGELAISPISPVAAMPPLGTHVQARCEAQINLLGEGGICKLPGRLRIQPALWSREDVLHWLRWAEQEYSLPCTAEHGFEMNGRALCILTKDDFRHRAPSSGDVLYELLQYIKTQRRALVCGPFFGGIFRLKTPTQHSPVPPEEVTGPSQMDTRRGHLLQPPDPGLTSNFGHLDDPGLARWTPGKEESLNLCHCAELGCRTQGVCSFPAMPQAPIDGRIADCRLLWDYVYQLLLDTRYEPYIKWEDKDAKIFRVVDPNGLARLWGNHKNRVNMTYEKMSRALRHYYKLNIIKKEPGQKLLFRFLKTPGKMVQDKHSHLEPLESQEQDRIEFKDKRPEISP
# In short: as §1
# ELF5 = target: T11, ELF5 (Homo sapiens, UniProt Q9UKW6-2 1-255); settings: protein: recombinant; tags: N-terminal GST; dsDNA, one strand shown
# T11 sequence: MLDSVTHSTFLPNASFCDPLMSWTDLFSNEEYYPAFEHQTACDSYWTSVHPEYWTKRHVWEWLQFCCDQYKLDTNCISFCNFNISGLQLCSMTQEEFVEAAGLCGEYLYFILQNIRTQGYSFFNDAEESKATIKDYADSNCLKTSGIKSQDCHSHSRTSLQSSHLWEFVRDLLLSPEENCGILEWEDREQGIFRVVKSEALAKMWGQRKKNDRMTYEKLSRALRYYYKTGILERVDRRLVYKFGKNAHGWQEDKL
# In short: as §1
# ETV3 = target: T12, ETV3 (Homo sapiens, UniProt P41162-2 1-143); settings: protein: recombinant; tags: N-terminal GST; dsDNA, one strand shown
# T12 sequence: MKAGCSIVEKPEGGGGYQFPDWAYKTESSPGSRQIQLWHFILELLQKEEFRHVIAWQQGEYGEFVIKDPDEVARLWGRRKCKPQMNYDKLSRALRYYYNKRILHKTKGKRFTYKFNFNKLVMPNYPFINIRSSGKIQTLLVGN
# In short: as §1
# ETV6 = ETV6 (Homo sapiens, UniProt P41212 1-452); settings: protein: recombinant; tags: N-terminal GST; dsDNA, one strand shown
# In short: as §1
# Sequence of ELF4 (Q99607 whole entry): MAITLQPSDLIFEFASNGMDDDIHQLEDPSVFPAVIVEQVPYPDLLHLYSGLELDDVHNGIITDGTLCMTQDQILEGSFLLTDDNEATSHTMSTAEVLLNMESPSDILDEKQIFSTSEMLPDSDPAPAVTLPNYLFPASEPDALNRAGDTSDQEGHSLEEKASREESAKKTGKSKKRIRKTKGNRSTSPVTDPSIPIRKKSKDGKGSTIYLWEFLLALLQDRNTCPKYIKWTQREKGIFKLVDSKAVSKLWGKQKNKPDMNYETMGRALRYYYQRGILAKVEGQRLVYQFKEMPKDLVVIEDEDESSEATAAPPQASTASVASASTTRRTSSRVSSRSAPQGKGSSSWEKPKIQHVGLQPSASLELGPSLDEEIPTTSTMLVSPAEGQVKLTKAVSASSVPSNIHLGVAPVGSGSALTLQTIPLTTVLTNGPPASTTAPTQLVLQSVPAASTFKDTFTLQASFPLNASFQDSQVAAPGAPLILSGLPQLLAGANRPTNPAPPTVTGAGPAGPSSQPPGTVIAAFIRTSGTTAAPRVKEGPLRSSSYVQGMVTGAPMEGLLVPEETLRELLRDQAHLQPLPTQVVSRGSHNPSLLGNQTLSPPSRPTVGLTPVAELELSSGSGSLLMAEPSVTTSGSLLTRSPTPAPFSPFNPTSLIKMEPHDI
# Sequence of ETV1 (P50549 whole entry): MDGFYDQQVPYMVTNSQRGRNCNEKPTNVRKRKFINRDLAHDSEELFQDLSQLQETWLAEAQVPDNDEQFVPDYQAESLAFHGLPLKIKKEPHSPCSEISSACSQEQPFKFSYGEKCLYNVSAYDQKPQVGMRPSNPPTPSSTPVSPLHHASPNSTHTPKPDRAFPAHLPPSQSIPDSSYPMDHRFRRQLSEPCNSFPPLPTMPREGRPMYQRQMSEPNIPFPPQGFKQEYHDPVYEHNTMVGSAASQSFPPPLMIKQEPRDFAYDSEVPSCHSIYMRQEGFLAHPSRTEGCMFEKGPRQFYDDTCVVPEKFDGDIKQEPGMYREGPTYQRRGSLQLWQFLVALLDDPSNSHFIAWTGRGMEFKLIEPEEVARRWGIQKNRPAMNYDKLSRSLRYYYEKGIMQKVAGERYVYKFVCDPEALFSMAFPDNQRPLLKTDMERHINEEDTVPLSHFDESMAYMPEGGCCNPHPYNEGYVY
# Sequence of CRX (O43186 whole entry): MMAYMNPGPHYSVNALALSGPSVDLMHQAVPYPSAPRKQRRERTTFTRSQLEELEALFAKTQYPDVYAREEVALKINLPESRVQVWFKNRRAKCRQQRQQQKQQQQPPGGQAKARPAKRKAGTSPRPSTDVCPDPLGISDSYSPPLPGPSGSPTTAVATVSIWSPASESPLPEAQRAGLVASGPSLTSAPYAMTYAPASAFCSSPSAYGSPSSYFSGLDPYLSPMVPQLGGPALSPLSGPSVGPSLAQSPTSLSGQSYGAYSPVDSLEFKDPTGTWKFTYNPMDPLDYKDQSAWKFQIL
# Sequence of ETV6 (P41212 whole entry): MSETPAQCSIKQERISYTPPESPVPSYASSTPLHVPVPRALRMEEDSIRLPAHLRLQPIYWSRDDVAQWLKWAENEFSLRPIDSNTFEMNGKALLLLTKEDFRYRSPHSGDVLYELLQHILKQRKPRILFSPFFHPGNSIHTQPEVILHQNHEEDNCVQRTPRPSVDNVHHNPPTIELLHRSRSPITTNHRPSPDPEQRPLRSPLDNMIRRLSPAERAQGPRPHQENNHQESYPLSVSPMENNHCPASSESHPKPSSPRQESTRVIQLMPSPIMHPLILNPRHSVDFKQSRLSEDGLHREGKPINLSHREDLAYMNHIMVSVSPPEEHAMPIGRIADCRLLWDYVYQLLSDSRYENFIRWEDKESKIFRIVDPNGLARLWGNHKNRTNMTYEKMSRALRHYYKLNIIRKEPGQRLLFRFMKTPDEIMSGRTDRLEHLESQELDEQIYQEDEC
# Sequence of ETV5 (P41161 whole entry): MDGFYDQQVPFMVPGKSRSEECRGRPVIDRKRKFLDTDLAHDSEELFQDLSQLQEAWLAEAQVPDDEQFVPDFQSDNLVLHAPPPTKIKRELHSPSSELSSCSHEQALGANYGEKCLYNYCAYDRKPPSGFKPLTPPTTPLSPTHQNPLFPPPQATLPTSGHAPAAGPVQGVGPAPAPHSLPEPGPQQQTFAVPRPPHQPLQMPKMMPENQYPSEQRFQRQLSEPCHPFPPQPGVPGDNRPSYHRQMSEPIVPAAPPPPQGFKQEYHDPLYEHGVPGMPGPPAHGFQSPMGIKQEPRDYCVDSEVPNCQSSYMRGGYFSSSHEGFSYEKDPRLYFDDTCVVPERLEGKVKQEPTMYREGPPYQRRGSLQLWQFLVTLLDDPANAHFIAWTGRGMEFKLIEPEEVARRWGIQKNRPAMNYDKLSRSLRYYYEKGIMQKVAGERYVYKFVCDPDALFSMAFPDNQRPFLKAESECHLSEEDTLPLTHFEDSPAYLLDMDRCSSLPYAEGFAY
# Sequence of HSF1 (Q00613 whole entry): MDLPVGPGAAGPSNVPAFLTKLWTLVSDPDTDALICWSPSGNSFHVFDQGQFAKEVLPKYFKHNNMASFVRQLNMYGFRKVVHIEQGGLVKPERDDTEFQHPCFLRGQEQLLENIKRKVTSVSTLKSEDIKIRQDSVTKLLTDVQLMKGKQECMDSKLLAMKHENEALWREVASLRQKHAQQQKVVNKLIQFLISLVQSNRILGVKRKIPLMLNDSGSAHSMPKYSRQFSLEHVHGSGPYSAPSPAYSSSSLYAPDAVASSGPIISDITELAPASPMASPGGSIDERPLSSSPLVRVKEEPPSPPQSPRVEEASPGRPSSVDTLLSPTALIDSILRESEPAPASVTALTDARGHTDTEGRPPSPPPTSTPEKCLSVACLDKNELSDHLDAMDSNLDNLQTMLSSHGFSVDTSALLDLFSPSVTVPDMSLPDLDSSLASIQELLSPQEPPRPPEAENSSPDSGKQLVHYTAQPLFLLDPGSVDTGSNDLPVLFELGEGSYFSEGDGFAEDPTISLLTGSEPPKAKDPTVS
sequence,measurement,setting,value
TACTGT,binding signal,FEV,"1.11 fold enrichment (6-mer frequency, TF over GST control)"
same,binding signal,ETV5,"1.15 fold enrichment (6-mer frequency, TF over GST control)"
same,binding signal,HSF1,"1.05 fold enrichment (6-mer frequency, TF over GST control)"
same,binding signal,SPIC,"1.1 fold enrichment (6-mer frequency, TF over GST control)"
same,binding signal,ELF4,"1.12 fold enrichment (6-mer frequency, TF over GST control)"
same,binding signal,ELK4,"1.25 fold enrichment (6-mer frequency, TF over GST control)"
same,binding signal,ETV2,"1.34 fold enrichment (6-mer frequency, TF over GST control)"
same,binding signal,ELF3,"1.03 fold enrichment (6-mer frequency, TF over GST control)"
same,binding signal,CRX,"1.11 fold enrichment (6-mer frequency, TF over GST control)"
same,binding signal,ETV1,"1.17 fold enrichment (6-mer frequency, TF over GST control)"
same,binding signal,ERF,"1.2 fold enrichment (6-mer frequency, TF over GST control)"
same,binding signal,ETV3L,"1.15 fold enrichment (6-mer frequency, TF over GST control)"
same,binding signal,ETS2,"1.16 fold enrichment (6-mer frequency, TF over GST control)"
same,binding signal,SPDEF,"1.11 fold enrichment (6-mer frequency, TF over GST control)"
same,binding signal,ETV7,"1.04 fold enrichment (6-mer frequency, TF over GST control)"
same,binding signal,ELF5,"1.14 fold enrichment (6-mer frequency, TF over GST control)"
same,binding signal,ETV3,"1.13 fold enrichment (6-mer frequency, TF over GST control)"
same,binding signal,ETV6,"1.1 fold enrichment (6-mer frequency, TF over GST control)"
